The subject of assay [1] is Wnt5a (protein binding on small-molecule microarray). The assay can be described thus: Wnt5a binders on small-molecule microarray, primary screen, biophysical, 635/667 nm fluorescence (AID 1142).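 Also: fluorescence read at 667 nm with signal to noise per printed feature.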 The conditions noted are these: 635 nm fluorescence, higher = more signal.
A short description of assay [2]: cell viability in Huh7 cells, primary screen, cytotoxicity control for HCV replication inhibitor project, CellTiter-Glo luminescence, basal, 48 h (AID 1143).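 Also: Huh7 hepatoma cells carrying a hepatitis C replication reporter with no stimulus; test concentration not given here.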 The conditions noted are these: Huh7 HCV replicon, higher = more signal, called active from +8 up or from −8 down. (In general: Cellular ATP, detected with luciferase, serves as a proxy for viable cell number.)

Assay [3] in a line: P. aeruginosa biofilm formation inhibitors, primary screen, PAO1 strain, BacTiter-Glo luminescence, LB-PBS (AID 1144). The conditions noted are these: 12 h, higher = more signal.
Assay [4] is described as follows: CREB reporter modulators without forskolin, primary screen, cell-based, PC12, CRE-LacZ reporter, unstimulated (AID 1145). The conditions noted are these: no forskolin, luminescence, 4.5 h, higher = more signal, called active from +8 up or from −8 down.
Assay [5] can be described thus: CREB reporter modulators under forskolin, primary screen, cell-based, PC12, CRE-LacZ reporter, forskolin-stimulated (AID 1146).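 Also: PC12 cells with 6xCRE LacZ reporter stimulated by forskolin 10 µM; beta-galactosidase reporter signal reflecting CREB driven transcription.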 The conditions noted are these: luminescence, 4.5 h, higher = more signal, called active from +8 up or from −8 down.
For assay [6], the target named is Streptavidin (Streptomyces avidinii) (UniProt P22629). Kind of assay: streptavidin binders on small-molecule microarray, primary screen, artefact control for SMM compound annotation, biophysical, 635/667 nm fluorescence (AID 1147).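 Also: signal reflects streptavidin binding to arrayed compounds as a control protein.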 The conditions noted are these: streptavidin binding, higher = more signal.
Chain of Streptavidin (Streptomyces avidinii) (P22629 whole entry, looked up): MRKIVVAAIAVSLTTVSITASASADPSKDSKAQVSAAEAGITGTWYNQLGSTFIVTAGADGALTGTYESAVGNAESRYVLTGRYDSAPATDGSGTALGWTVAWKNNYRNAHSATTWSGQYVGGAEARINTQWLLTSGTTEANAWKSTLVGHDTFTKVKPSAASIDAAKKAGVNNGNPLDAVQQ
Assay [7] in a line: small-molecule binders of probe aInhba, primary screen, biochemical, small-molecule microarray, 635/667 nm fluorescence (AID 1148).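 Also: score merges 667nm spot fluorescence with signal-to-noise for antibody binding to printed compounds.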 The conditions noted are these: higher = more signal.
Assay [8] addresses Torsin-1A (Homo sapiens) (UniProt O14656). Kind of assay: torsin A binders from cell lysate, primary screen, small-molecule microarray, wild-type, 635/667 nm (AID 1149). Conditions: COS7 hTOR1A-WT lysate, 635 nm fluorescence, higher = more signal.
For assay [9] the target is unchanged. Kind of assay: small-molecule binders of mutant TOR1A in lysate, primary screen, cell lysate, small-molecule microarray, COS7 lysate, 635/667 nm fluorescence (AID 1150).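 Also: score pools 667 nm emission and signal to noise measuring lysate protein binding.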 Conditions: COS7 hTOR1A mutant lysate, 635 nm fluorescence, higher = more signal.
Assay [10] relates to Sonic hedgehog protein (Shh). Kind of assay: small-molecule binders of Shh protein, primary screen, biochemical, small-molecule microarray, 635/667 nm fluorescence (AID 1151).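 Also: Shh protein binding to compounds spotted on small-molecule microarray slides; score combines spot fluorescence intensity with signal-to-noise across triplicate slides.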 The conditions noted are these: small-molecule microarray binding, 635 nm fluorescence; higher = more signal.
The nature of assay [11]: E. coli DRC41 culture turbidity changes, primary screen, E. coli filamentation inducer project, strain DRC41, OD650, 48 h (AID 1152).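 Also: E. coli MC1000 strain DRC41 lacking acrAB efflux pump and sulA.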 The conditions noted are these: E. coli DRC41 (acrAB sulA), higher = more signal, called active from +8 up or from −8 down.
Assay [12] in a line: small-molecule binders of probe aLefty1, primary screen, biochemical, small-molecule microarray, 635/667 nm fluorescence (AID 1153).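 Also: score merges spot fluorescence with signal-to-noise ratio from the scanned slide images.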 The conditions noted are these: higher = more signal.
Assay [13] is described as follows: PSAC antagonists in infected red cells, primary screen, cell-based, P. falciparum Indochina, OD700, 1 h (AID 1154). The conditions noted are these: P. falciparum Indochina infected RBC osmotic lysis, higher = more signal, called active from +8 up or from −8 down.
Assay [14] is described as follows: PSAC antagonists in infected red cells, primary screen, cell-based, P. falciparum Indochina, OD700, 2 h (AID 1155).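 Also: lysis reports solute entry through the parasite surface anion channel PSAC; channel blockers reduce lysis of infected cells.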 The conditions noted are these: P. falciparum Indochina infected erythrocytes, osmotic lysis OD700; higher = more signal, called active from +8 up or from −8 down.
Assay [15] in a line: osmotic lysis modulators in infected erythrocytes, primary screen, PSAC antagonist project, cell-based, P. falciparum Indochina, OD700, 3 h (AID 1156). The conditions noted are these: higher = more signal, called active from +8 up or from −8 down.
Assay [16] in a line: PSAC antagonists in infected red cells, primary screen, cell-based, P. falciparum Indochina, OD700, 18 h (AID 1157). The conditions noted are these: P. falciparum Indochina infected erythrocytes, osmotic lysis OD700, 18 h; higher = more signal, called active from +8 up or from −8 down.
Assay [17] can be described thus: modulators of S6 phosphorylation in cells, primary screen, cell-based, A549, cytoblot, luminescence, serum-stimulated (AID 1158).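 Also: serum-stimulated A549 lung adenocarcinoma cells; signal is phosphorylated S6 detected by cytoblot immunostaining with HRP secondary.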 The conditions noted are these: A549 phospho-S6 cytoblot, 5 h, higher = more signal.
In assay [18] the target is NADPH oxidase 2 (Homo sapiens) (UniProt P04839). Kind of assay: NOX2-dependent H2O2 signal modulators, primary screen, NOX inhibitor project, cell-based, HEK293-NOX2, PMA-stimulated, Amplex Red fluorescence (AID 1159). Also: test concentration not given here. Conditions: 45 min, higher = more signal, called active from +8 up or from −8 down.
Chain of NADPH oxidase 2 (Homo sapiens) (P04839 whole entry, looked up): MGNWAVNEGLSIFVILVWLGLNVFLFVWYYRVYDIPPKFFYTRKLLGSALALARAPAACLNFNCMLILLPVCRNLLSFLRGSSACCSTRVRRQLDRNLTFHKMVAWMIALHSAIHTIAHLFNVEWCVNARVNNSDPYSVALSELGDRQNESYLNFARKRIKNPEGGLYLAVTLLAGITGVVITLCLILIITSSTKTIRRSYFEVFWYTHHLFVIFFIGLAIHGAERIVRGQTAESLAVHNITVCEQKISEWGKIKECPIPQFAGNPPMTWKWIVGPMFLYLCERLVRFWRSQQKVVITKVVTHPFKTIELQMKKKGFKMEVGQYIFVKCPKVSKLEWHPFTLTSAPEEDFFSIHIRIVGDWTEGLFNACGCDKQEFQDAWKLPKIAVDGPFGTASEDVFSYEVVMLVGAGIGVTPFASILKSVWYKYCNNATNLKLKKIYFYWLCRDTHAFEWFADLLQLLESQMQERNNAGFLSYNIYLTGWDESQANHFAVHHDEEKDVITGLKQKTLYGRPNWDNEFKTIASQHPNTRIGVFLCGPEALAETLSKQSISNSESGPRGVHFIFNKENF
Assay [19] has as its target NADPH oxidase 4 (Homo sapiens) (UniProt Q9NPH5). The assay can be described thus: NOX4-dependent H2O2 signal modulators, primary screen, NOX inhibitor project, cell-based, HEK293-NOX4, tetracycline-induced, Amplex Red fluorescence (AID 1160). The conditions noted are these: 45 min, higher = more signal, called active from +8 up or from −8 down.
Assay [20] addresses NADPH oxidase 5 (Homo sapiens) (UniProt Q96PH1). Kind of assay: NOX5-dependent H2O2 signal modulators, primary screen, NOX inhibitor project, cell-based, HEK293-NOX5, Amplex Red fluorescence (AID 1161). The conditions noted are these: HEK293-NOX5, ionomycin, 45 min, higher = more signal.

This is an account of results in PubChem BioAssay.

The structures appear in SMILES notation. Activity calls are given as the source filed them. Unless noted, no rule for the calls is given here.

Chain of Torsin-1A (Homo sapiens) (O14656 whole entry, looked up): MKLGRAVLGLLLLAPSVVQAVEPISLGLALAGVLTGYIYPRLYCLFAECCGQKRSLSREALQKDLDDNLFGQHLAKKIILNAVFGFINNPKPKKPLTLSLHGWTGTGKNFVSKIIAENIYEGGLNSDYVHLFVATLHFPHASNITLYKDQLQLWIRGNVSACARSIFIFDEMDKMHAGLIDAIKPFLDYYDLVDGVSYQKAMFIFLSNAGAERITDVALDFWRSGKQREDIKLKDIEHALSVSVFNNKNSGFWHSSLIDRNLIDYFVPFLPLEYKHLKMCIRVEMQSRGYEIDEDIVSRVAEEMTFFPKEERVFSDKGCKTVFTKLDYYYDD
Chain of NADPH oxidase 4 (Homo sapiens) (Q9NPH5 whole entry, looked up): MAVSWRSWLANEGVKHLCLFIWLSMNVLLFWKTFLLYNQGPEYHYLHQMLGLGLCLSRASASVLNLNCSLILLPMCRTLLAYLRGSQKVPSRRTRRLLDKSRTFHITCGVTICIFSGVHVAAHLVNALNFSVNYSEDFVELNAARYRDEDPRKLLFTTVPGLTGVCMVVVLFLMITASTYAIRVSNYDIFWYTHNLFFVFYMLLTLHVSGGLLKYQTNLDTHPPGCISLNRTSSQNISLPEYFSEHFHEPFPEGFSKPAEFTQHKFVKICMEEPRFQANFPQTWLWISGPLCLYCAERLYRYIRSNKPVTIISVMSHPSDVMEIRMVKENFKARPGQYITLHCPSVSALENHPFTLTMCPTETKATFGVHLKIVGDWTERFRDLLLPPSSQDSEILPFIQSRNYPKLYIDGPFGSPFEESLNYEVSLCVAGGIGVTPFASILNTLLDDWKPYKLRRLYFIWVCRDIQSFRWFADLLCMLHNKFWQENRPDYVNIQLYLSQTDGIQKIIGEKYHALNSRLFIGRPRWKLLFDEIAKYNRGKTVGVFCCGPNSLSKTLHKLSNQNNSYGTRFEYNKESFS
Chain of NADPH oxidase 5 (Homo sapiens) (Q96PH1 whole entry, looked up): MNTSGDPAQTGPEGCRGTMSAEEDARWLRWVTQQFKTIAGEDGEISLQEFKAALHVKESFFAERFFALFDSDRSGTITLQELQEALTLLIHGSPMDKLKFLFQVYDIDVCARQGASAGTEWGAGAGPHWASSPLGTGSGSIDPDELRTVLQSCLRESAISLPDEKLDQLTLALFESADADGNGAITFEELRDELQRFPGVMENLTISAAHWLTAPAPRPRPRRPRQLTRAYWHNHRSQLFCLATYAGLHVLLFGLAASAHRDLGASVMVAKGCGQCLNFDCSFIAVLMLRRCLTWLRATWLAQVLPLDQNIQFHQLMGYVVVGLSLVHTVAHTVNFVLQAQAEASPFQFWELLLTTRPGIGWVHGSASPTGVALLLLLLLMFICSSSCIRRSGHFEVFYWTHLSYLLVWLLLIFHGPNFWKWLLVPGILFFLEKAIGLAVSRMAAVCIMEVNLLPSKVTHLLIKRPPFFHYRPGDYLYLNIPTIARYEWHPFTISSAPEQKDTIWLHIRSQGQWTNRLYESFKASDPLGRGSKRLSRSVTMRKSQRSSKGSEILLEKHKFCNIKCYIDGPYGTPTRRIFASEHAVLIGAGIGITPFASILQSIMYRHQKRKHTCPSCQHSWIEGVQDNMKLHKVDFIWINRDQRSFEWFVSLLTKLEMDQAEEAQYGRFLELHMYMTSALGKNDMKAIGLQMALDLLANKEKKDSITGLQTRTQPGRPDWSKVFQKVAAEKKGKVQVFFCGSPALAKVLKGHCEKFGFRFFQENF

As for `c1ccc(C2NCCc3c2[nH]c2ccccc32)cc1` (stereo not given), the composite z-score in assay [1] was -0.18; in assay [6] it was -0.26; in [7], -0.101; in the assay with Torsin-1A (Homo sapiens) [8], 0.586; in the assay with Torsin-1A (Homo sapiens) [9] it was 0.462; in [10] it was -0.12. The compound further gave a composite z-score in assay [12] of 0.155. The z-score is -0.92 (inactive) in assay [2]; -0.0191 (inactive) in [3]; -0.253 (inactive) in [4]; -1.11 (inactive) in assay [5]; -1.78 (inactive) in [11]; 1.07 (inactive) in assay [13]. Besides, the z-score is 0.709 (inactive) in [14]; 0.806 (inactive) in [15]; -0.0204 (inactive) in [16]; -0.513 in assay [17]; 0.943 (inactive) in [18]; -0.561 (inactive) in [19]. In addition, the z-score in assay [20] came out at 1.23.

`N#Cc1ccc(NN2C(C(O)c3cc(C(F)(F)F)cc(C(F)(F)F)c3)C=CC3C(=O)N(c4ccccc4)C(=O)C32)cc1` (stereo not given): the composite z-score in assay [1] is 0.261; in assay [6], 1.39; in assay [7], 0.231; in the assay with Torsin-1A (Homo sapiens) [8], 1.43; with Torsin-1A (Homo sapiens) [9], 1.06; in assay [10] it was -0.0099. The same compound showed a composite z-score in assay [12] of 0.0971. Further, the z-score in assay [2] was -2.24 (inactive); in assay [3], -0.875 (inactive); in assay [4], 0.822 (inactive); in [5], -0.389 (inactive); in [11] it was -1.54 (inactive); in [13] it was 4.78 (inactive). Moreover, the z-score in assay [14] is 2.32 (inactive); in [15], -3.13 (inactive); in [16], 1.54 (inactive); in [17], -1.07; in [18] it was -1.19 (inactive); in assay [19] it was -3.23 (inactive). This compound also had a z-score in assay [20] of -1.4.

For the compound `COC(=O)[C@]1(CO)N=C(c2ccc(OCCCO)cc2)O[C@@H]1c1ccccc1N=[N+]=[N-]`, the composite z-score in assay [1] is 0.421; in assay [6], -0.435; in [7], 0.0646; in the assay with Torsin-1A (Homo sapiens) [8] it was 1.85; with Torsin-1A (Homo sapiens) [9] it was 1.9; in assay [10], 2.05. For the same compound, in assay [12], the composite z-score stood at 0.191. In addition, the z-score in assay [2] was 0.159 (inactive); in assay [3] it was 0.393 (inactive); in [4] it was -0.609 (inactive); in assay [5], -0.736 (inactive); in [11] it was 0.248 (inactive); in assay [13], 18.3 (active). The z-score in assay [14] is 2.32 (inactive); in assay [15] it was 1.49 (inactive); in assay [16], 0.742 (inactive); in assay [17] it was -0.315; in assay [18], -0.502 (inactive); in assay [19] it was 0.0857 (inactive). Moreover, the z-score in assay [20] is -0.514.

With `COc1ccc(O[C@H]2C=C[C@@H](c3ccccc3)O[C@@H]2CON=C[C@@H](C)[C@H](OCc2ccccc2)C(C)C)cc1`, the composite z-score is -0.426 in [1]; -0.567 in [6]; -0.21 in [7]; -1.53 with Torsin-1A (Homo sapiens) [8]; -0.91 with Torsin-1A (Homo sapiens) [9]; -0.071 in assay [10]. This compound also gave a composite z-score in assay [12] of -0.246. In addition, the z-score was -0.149 (inactive) in assay [2]; 0.531 (inactive) in assay [3]; -0.971 (inactive) in assay [4]; 0.367 (inactive) in assay [5]; 0.302 (inactive) in assay [11]; 2.08 (inactive) in assay [13]. The z-score was 0.98 (inactive) in [14]; 0.422 (inactive) in assay [15]; 0.319 (inactive) in [16]; 0.831 in [17]; -0.734 (inactive) in assay [18]; 0.877 (inactive) in assay [19]. The z-score in [20] is -0.165.
